# Source: the OligoGym collection
# Biological target: SLC10A7
# Test: pooled miR-30 sensor sort-seq; sequence = guide strand
# Conditions: shRNA
# Note: reference of the scale not given here.
row,Sequence,sensor-assay potency score (higher = more potent)
1,TTTAGCTCCAGCGATCGCCAGC,-1.45
2,TATTGTTGCAACAGCAATGTAG,0.00955
3,TTCTGCCTTGATACCATCCAAG,-1.16
4,AACAGTATGAGAACAAGGCTGA,0.508
5,ATGAGGAGTACACTGCTGCTGA,-0.89
6,TATCTTCGGACAATCTGTCCAA,-0.198
7,TAAACTATGTTTACTTACCAAA,-1.05
8,TTACTTACCAAAAAACTTCCAA,0.24

# Biological target: SLC12A1
# Test: as above
# Conditions: shRNA
row,Sequence,sensor-assay potency score (higher = more potent)
1,TTGATGACAAACATGACTGCAC,0.915
2,TTCCAATGCTAGTCTCTCCTGT,0.793
3,TATGACACTAACTTGAAAGCGA,0.571
4,TTGTGTGAGAATCATAAGCGTG,-0.782
5,TTTGTGAGGATTTCCAACCAAG,-0.956
6,TTTCTTGTTTATCAACAGCAGT,-1.1
7,TTGCTCGTGAATCTCAAGCAGG,-0.686
8,TTGAATATTTTGTAGACTCAAC,-1.22
9,TTTCTTATATCCAATCACCAGA,-0.816
10,TTGAGTGCTGGCTTCCACCAGT,-0.0176
11,TATCTTTGATAGTCGCTTCCAA,0.0928
12,TTGTAGACTCAACTACTTCTTA,-0.589

# Biological target: SLC12A6
# Test: as above
# Conditions: shRNA
row,Sequence,sensor-assay potency score (higher = more potent)
1,TAAGTCTTCATCTAGTTTCAGT,-0.702
2,TTCTTTAGTAAGATGAAGCTGT,0.156
3,TATTGAGATAAGCATTTCGAGC,-1.39
4,TTTTAGTGTGTGGAGGTCCTTC,-0.634
5,TTGTCTCTGAGAACAACCCCTT,-0.146
6,TACTGTTGTCTTCTAATTGGGC,-0.548
7,TAGCTTGTAGCAGCCTCGGTGC,-1.11
8,TATCAAAATATTCATCTCCTTC,-0.342
9,TTTTTGAAGAAGTAGAGGCTGC,0.521
10,TGTACTTGTAGATCATACCAGC,-0.605
11,TTGTTAACTATAACCTCGTTGA,-0.0795
12,TTACTCGGGAACTAGATCGAGA,-0.428

# Biological target: SLC13A5
# Test: as above
# Conditions: shRNA
row,Sequence,sensor-assay potency score (higher = more potent)
1,TTGTCTCTCATGTCTGTCTCTT,-0.189
2,TTTTTCTTGCTCTCTAGCCCGC,-0.694
3,TATGACTCCTGTTTTCACCATG,-1.13
4,TTGTCCACCAGCTCCAGGCCGG,-0.842
5,TACACAACCTCTTCCGCTCTTG,-0.374
6,TTATGTTCATTATGACTCCTGT,0.0164
7,TTTAAAATTGAATCTCATGTAA,-0.532
8,TTGACAGCCAAAAACACACAGA,-0.786
